According to the supplement of paper PMC10515830:
Counter-ions that a name gives are not always drawn.

What was measured:
Details in all cases: 10 µM; exposure time 6 h
[1] = tested on: Danio rerio larvae (5 dpf); assay: difference in excitability vs DMSO (percentage points); higher = more excitable than DMSO
Outline: (§1)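 In 96-well plates, 48 wild-type zebrafish larvae aged 5 dpf per compound received 100 µL egg water with library compound at 10 µM final for 6 h. Three hours into this, a 3-h programme of moving lines and 100 ms, 400Hz tones ran at 28.5 ℃ while plates were photographed every 6 s. Z-LaP Tracker scored the behaviours, and each is given as the compound mean minus the vehicle control mean in percentage points.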

[2] = tested on: Danio rerio larvae (5 dpf); assay: difference in startle response vs DMSO (percentage points); higher = stronger startle than DMSO
Outline: as §1

[3] = tested on: Danio rerio larvae (5 dpf); assay: difference in activity during first hour vs DMSO (percentage points); higher = more activity than DMSO
Outline: as §1

[4] = tested on: Danio rerio larvae (5 dpf); assay: difference in habituation to acoustic stimuli vs DMSO (percentage points); higher = more habituation than DMSO
Outline: as §1

[5] = tested on: Danio rerio larvae (5 dpf); assay: difference in combined optomotor response to red, green and blue moving lines vs DMSO (percentage points); higher = stronger optomotor response than DMSO
Outline: as §1

SMILES	difference in excitability [1]	difference in startle response [2]	difference in activity during first hour [3]	difference in habituation to acoustic stimuli [4]	difference [5]
C[C@H](CCC(=O)O)[C@H]1CC[C@H]2[C@@H]3[C@H](O)C[C@@H]4C[C@H](O)CC[C@]4(C)[C@H]3C[C@H](O)[C@]12C [Cholic Acid]	-2.04	2.75	8.68	3.98	-1.08
Cc1cn[nH]c1 [Fomepizole]	-1.56	-0.451	3.73	2.38	-2.44
CCOc1ccc(Cc2cc([C@@H]3O[C@H](CO)[C@@H](O)[C@H](O)[C@H]3O)ccc2Cl)cc1 [Dapagliflozin]	-2.18	0.361	-2.82	-5.36	5.64
COc1cccc2c1C(=O)c1c(O)c3c(c(O)c1C2=O)C[C@@](O)(C(=O)CO)C[C@@H]3O[C@H]1C[C@H](N)[C@H](O)[C@H](C)O1 [Doxorubicin (hydrochloride)]	6.65	3.55	-7.11	6.05	-4.42
Nc1cccc2c1CN(C1CCC(=O)NC1=O)C2=O (stereo not given) [Lenalidomide]	-0.5	7.32	0.485	-0.169	5.58
CCCS(=O)(=O)Nc1ccc(F)c(C(=O)c2c[nH]c3ncc(-c4ccc(Cl)cc4)cc23)c1F	-2.43	-1.48	-5.03	2.88	-0.602
CC(=O)N(CC(O)CO)c1c(I)c(C(=O)NCC(O)CO)c(I)c(C(=O)NCC(O)CO)c1I (stereo not given) [Iohexol]	1.55	0.754	5.28	-1.14	-0.849
OC[C@H]1NC[C@H](O)[C@@H](O)[C@H]1O [1-Deoxygalactonojirimycin (hydrochloride)]	1.33	1.49	16.8	3.98	3.06
CCOc1nc2cccc(C(=O)OC(C)OC(=O)OC3CCCCC3)c2n1Cc1ccc(-c2ccccc2-c2nn[nH]n2)cc1 (stereo not given) [Candesartan Cilexetil]	12.4	-6.23	-2.86	-2.83	-2.76
CCOc1ccc(Cc2cc([C@]34OC[C@](CO)(O3)[C@@H](O)[C@H](O)[C@H]4O)ccc2Cl)cc1 [Ertugliflozin]	0.00277	-5.35	3.38	4.89	1.51
CNCCC=C1c2ccccc2CCc2ccccc21 [Nortriptyline (hydrochloride)]	3.17	4.3	-17.9	-3.34	-2.39
CCOC(=O)[C@H](CCc1ccccc1)N[C@@H](C)C(=O)N1Cc2ccccc2C[C@H]1C(=O)O [Quinapril (hydrochloride)]	-1.99	-2.06	12.4	-0.155	2.4
CCCCCCCCCCCCCCCCCCCCCCO [Docosanol]	3.23	1.61	-0.528	-2.06	0.854
CNC(=O)c1cc(Oc2ccc(NC(=O)Nc3ccc(Cl)c(C(F)(F)F)c3)c(F)c2)ccn1 [Regorafenib]	20.9	-2.66	-3.38	-6.09	1.15
COc1c(C)c2c(c(O)c1C/C=C(\C)CCC(=O)OCCN1CCOCC1)C(=O)OC2 [Mycophenolate Mofetil]	7.89	-4.66	-3.09	-2.74	1.02
Nc1nc2[nH]cc(CCc3ccc(C(=O)N[C@@H](CCC(=O)O)C(=O)O)cc3)c2c(=O)[nH]1 [Pemetrexed (sodium salt hydrate)]	7.7	-0.109	-1.67	4.63	5.29
C[C@@H](Oc1cc(-c2cnn(C3CCNCC3)c2)cnc1N)c1c(Cl)ccc(F)c1Cl [(R)-Crizotinib]	11.1	-4.49	-3.18	0.409	-0.753
COc1cc2nc(N3CCN(C(=O)C4COc5ccccc5O4)CC3)nc(N)c2cc1OC (stereo not given) [Doxazosin (mesylate)]	25	8.69	7.65	-8.22	-5.73
CC(=O)S[C@@H]1CC2=CC(=O)CC[C@]2(C)[C@H]2CC[C@@]3(C)[C@@H](CC[C@@]34CCC(=O)O4)[C@H]12 [Spironolactone]	2.95	-1.12	0.438	-0.129	-0.69
C[N+](C)(C)C[C@H](O)CC(=O)[O-] [L-Carnitine]	-2.51	-2.46	8.51	4	3.58
COCCCOc1cc(C[C@@H](C[C@H](N)[C@@H](O)C[C@H](C(=O)NCC(C)(C)C(N)=O)C(C)C)C(C)C)ccc1OC [Aliskiren (hemifumarate)]	16.6	-3.2	10.2	0.61	3.27
Clc1ccc(C(Cn2ccnc2)OCc2csc3c(Cl)cccc23)c(Cl)c1 (stereo not given) [Sertaconazole (nitrate)]	4.31	-8.13	-18.2	-10	-11.3
O=C(c1ccc(OCCN2CCCCC2)cc1)c1c(-c2ccc(O)cc2)sc2cc(O)ccc12 [Raloxifene (hydrochloride)]	22	-0.808	-9.71	2.6	1.59
N=C(N)NC(=O)c1nc(Cl)c(N)nc1N [Amiloride (hydrochloride) (hydrate)]	10.2	-1.2	-3.37	2.2	2.45
Nc1cccc2c1C(=O)N(C1CCC(=O)NC1=O)C2=O (stereo not given) [Pomalidomide]	0.1	2.2	0.787	2.64	1.26
CN(C)CC[C@@H](c1ccc(Cl)cc1)c1ccccn1 [Dexchlorpheniramine (maleate)]	5.44	3.98	-18.8	1.79	-3.17
